Consider 22 sequences from the supplement of paper PMC6555819.

For the experiment, the system named is RXRa DBDmut IVT, anti-RXR (DBD mutation: RXRa K156A/R161A, NR concentration 90 nM). As to the kind of experiment: PBM binding z-score (relative to random genomic background probes); higher = stronger binding; sequences stand for … in GC…GCGATTGACAGCGTAGAATGAAGG
The method, boiled down: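 The probes on custom Agilent 4×180K protein-binding microarrays were double-stranded, with 34-nt variable regions bearing direct-repeat seeds, single-nucleotide variants, half-site ablations and random human genomic background sequences. Incubation lasted 1 h with ligand-free nuclear receptor dimers in PBS pH 7.4, 2% milk, 0.02% Triton X-100, 1 mM DTT, 0.2 mg/mL BSA and 0.4 mg/ml salmon testes DNA. Antibodies against each partner (one per run) detected bound dimers, and fluorescence scans were regression-normalized. Binding z-scores take the random background probes as reference.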
In turn, GCTCGGAGGACAAGGTCAGATCTTTGTCCGTAGA came in with a PBM binding z-score of 0.628. Sequence CTACCAAGGTGAGCAAGGTCGTTGATTACTATTC came in with a PBM binding z-score of 0.939. In turn, CGTCCAAGATCAAGGTCAGTGAAAGAGACTCGAA registered a PBM binding z-score of 1.15. The figure for AGAATGAGGTTATTAAGATCAGGGAGTTGCGGTC is 1.99; for ACAGACAGGTGAGGAAGGTAACTCAGGCTATCAT it is -0.639; for CGTCCATGGTCAGCAGGTCAGTGAAAGCGACGTG it is -0.144. TCTTGTAGATCATAGGTTAAGAAAGCCGAAGCCT: the PBM binding z-score is 0.657. The same measure for CAAACTAGGTCACAAAGGTCAAAGTCCGTGCGTA: 3.46; for CTCGAAAGGTCGTGCTAAGGTGAGTATACCAAAC: 2.01; for TCGAGTAGGTTAACAATGGGGCATTCAGCTTTCT: 0.509. The same measure for ACAGACAGGTGATGAAGGTTACTCAGGCTATCAT: 0.104; for AGAACGAGGGCACGCTGAGTTGATACCAGAGTAG: 1.46.

Take TAGCCTACGTCATTGGGCCAGTATAGTACGCATC: the PBM binding z-score is -0.739. GCGACTGGGGCATAAGCAGGTTACCATAACTTAA: the PBM binding z-score stood at 0.0117. The figure for GCTTCTAGGTCAGGTTGGTCAGCTAACGGGTACG is 0.783. Sequence TGCCAAAGTTCAAAGGTAACGTAAGTATCCACAC returned a PBM binding z-score of 4.65.

TCTCCGAGGACACGAAAGGTCAGAGCTCGACATC displayed a PBM binding z-score of 1.34. The same measure for CCGACTGGGGCAGAAAGGTTACCAAACCATCCGG: -0.609; for ACAGACAGGTGTTGAAGGTAACTCAGGCTATCAT: -0.19; for TCGAGTAGGTTAGCGGCATTCAGAATGGCGTCGA: -0.267.

In the case of CCTACTGGGCCATTCACAGGTCATTGATCATATG, the PBM binding z-score was determined as 0.46. For AGAATGAGGTTATACGTAAATCAGGGAAGAAAGT, the PBM binding z-score stood at 1.72.
